Source: PubChem BioAssay (National Center for Advancing Translational Sciences (NCATS))
Most compounds without a hit are left out; they make up all but 0.55% or so of the library.
EPAC2 antagonist = antagonists of human EPAC2; Q8WZA2; AID 720708; EPAC2 GEF exchange of Rap1B-BODIPY-GDP, fluorescence; 360,000 tested, 0.18% active; Potency, µM (series often up to 114 µM), inactives show at the highest dose activity, negative = inhibition, most hits filed as inhibitors; further: on the % scale 0 is the no-effect control and ±100 the full control effect; nearly all actives have a fitted effect of over 45% in size
Target sequence (Q8WZA2 whole entry, looked up): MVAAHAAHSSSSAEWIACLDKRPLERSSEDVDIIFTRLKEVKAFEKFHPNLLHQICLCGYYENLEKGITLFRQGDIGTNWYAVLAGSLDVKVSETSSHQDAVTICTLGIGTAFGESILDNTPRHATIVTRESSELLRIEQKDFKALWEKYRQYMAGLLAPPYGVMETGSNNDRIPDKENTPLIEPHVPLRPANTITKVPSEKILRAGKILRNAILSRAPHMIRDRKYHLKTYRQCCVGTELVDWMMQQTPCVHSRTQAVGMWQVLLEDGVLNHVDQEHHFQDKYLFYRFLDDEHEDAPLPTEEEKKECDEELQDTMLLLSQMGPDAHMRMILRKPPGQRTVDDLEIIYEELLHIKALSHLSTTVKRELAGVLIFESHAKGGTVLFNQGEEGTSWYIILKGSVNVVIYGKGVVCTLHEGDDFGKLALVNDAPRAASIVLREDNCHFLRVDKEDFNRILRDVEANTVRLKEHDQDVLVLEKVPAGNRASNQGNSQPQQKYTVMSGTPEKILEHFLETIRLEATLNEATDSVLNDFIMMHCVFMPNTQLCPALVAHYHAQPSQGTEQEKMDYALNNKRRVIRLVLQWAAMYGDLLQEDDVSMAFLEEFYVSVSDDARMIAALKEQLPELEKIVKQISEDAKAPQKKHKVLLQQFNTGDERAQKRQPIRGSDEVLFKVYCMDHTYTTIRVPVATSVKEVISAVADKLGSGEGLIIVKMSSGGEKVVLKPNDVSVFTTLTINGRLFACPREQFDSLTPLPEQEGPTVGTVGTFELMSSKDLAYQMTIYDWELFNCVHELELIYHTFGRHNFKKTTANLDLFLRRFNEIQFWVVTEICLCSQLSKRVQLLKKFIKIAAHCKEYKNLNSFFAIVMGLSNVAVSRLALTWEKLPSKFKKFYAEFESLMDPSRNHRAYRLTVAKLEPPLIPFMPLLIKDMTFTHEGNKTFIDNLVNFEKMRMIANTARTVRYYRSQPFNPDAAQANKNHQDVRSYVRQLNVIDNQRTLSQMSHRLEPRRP
HEK293 tox = cytotoxicity in counter-screen for GLP-1R inverse agonists. AID 624418. HEK293 cAMP-luciferase reporter cells, luminescence, 24 h. 410,000 tested, 0.13% active. Potency, µM (doses to about 38.3 µM), for inactives: at the top dose activity change, negative = inhibition, most hits filed as inhibitors;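 further: loss of luciferase light is scored as toxicity; on the % scale 0 is the no-effect control and ±100 the full control effect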
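Quantitative HTS format, 1536 wells, 200 cells/uL seeded. Compounds: 23 nL, 24 h, 37 °C. Detection: luciferase reagent, luminescence at 12 min RT; decreased signal taken as cytotoxic.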
EPAC1 antagonist = antagonists of human EPAC1; O95398; EPAC1 GEF assay, Rap1b-BODIPY-GDP exchange fluorescence; Potency, µM (titrated, usually from 115 µM), for the others: at the highest dose activity change, negative = inhibition, hits mostly inhibitors; 360,000 tested, 0.14% active; AID 720709;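 further: plate controls were vehicle for no effect and positive control for full effect; nearly all actives have a fitted effect of over 50% in size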
USP1 inh = USP1/UAF1 (human) deubiquitinase inhibition; O94782; recombinant USP1/UAF1, Ub-Rhodamine cleavage fluorescence; Potency, µM (series often up to 57.1 µM), inactives show at the top dose activity change, negative = inhibition, hits mostly inhibitors; 390,000 tested, 0.23% active; further: on the % scale 0 is the no-effect control and ±100 the full control effect; nearly all actives have a fitted effect of over 60% in size
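In this screen, compounds sit with the deubiquitinase complex (1nM) for 15 min at room temperature before Ub-Rho is added at 150nM final. Fluorescence rise is then followed for 6 reads every 60 seconds.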
EPAC1 ag = activates human EPAC1 exchange factor; O95398; Potency, µM (titrated, usually from 154 µM), for inactives: at the highest dose activation, actives largely listed as activators; EPAC1 agonist qHTS, biochemical assay; response scale: 100% = response to 6.5 mM cAMP; 360,000 tested, 0.073% active; further: nearly all actives have a fitted effect of over 60% in size
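Nucleotide exchange assay: 100 nM EPAC1 with 250 nM Rap1B loaded with BODIPY-GDP and 50 uM GDP, room temperature. Fluorescence (480/540 nm) read every 5 min for 30 min; signal change normalized to 6.5 mM cAMP as full agonist.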
EPAC2 agonist = EPAC2 (human) agonism; Potency, µM (top dose mostly 154 µM), without a hit: at the highest dose activation, hits mostly activators; EPAC2 activation, biochemical qHTS; response scale: 100% = 6.5 mM cAMP response; 360,000 tested, 0.079% active; Q8WZA2; further: nearly all actives have a fitted effect of over 50% in size
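Each well held 100 nM EPAC2, 250 nM RAP1B-BODIPY-GDP and 50 uM GDP. Fluorescence, read at 5-min intervals to 30 min, was referenced to a 6.5 mM cAMP positive control.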
Numbers without * were called inactive; i = inactive; u = inconclusive; x = no result given; [ ] = remark or other dose. The call rests on the fitted dose curve; in most records, active means well fitted curve in the direction sought with a large enough effect; inconclusive means small, poorly fitted or top-dose-only effect, or another doubt; inactive means no such curve, though single readings can be large; an effect the other way counts as inactive or inconclusive. Potency means the concentration at half of the fitted maximal effect.

SMILES | EPAC2 antagonist | HEK293 tox | EPAC1 antagonist | USP1 inh | EPAC1 ag | EPAC2 agonist
Cc1ccccc1-n1c(O)c(/C=C/C=Nc2ccccc2)c(=O)[nH]c1=O | 89% | -8% | 64% | 32µM* | 89µM* | u
CCOC(=O)c1ccc(N2C(=O)c3[nH]nc(-c4ccccc4)c3C2c2ccc(CC)cc2)cc1 (stereo not given) | x | u | x | -29% | x | x
O=C(O)c1ccc(-c2ccc(/C=N/Nc3ccc([N+](=O)[O-])cc3)o2)cc1 | -2% | 32% | -24% | 13µM* | 5% | 3%
CCOC(=O)c1c(N)n(CCN2CCCCC2)c2nc3ccccc3nc12 | 8% | 201% | -9% | -7% | -2% | 1%
N/N=C/C(=N\Nc1ccc(Cl)cc1)C(=O)c1ccncc1 | -8% | u | -18% | -4% | 9% | -3%
O=[N+]([O-])c1cc([As](=O)(O)c2ccc(O)c([N+](=O)[O-])c2)ccc1O | 18µM* | u | 10% | -12% | -4% | -1%
COC1=CC(=O)c2c(ccc3ncnc(N)c23)C1=O | 40µM* | u | 40µM* | 0.89µM* | -6% | -1%
COc1cc2c(cc1O)[C@@H]1Cc3ccc(OC)c(O)c3CN1CC2 | 8% | u | -30% | 14µM* | -7% | 9%
CCCCC(=O)NC(=S)Nc1nnn(CCC)n1 | 10% | u | 7% | -16% | -3% | -3%
C=CCC[C@@H](Cc1ccc(F)cc1)C(=O)OC[C@@H](NC(=O)[C@@H](CC=C)CC(=O)N[C@H](CO)Cc1ccccc1)C(C)(C)C | -27% | 0% | -18% | 13% | -23% | -15%
CN(C)c1ccc(CNC(=O)Cn2c(=O)oc3cc(S(=O)(=O)N4CCCCCC4)ccc32)cc1 | x | 11% | x | u | x | x
CCCCN(CC(O)COc1cccc(C)c1)CC(O)COc1cccc(C)c1 (stereo not given) | u | u | -12% | u | -8% | -6%
COc1ccc(NC(=O)CN(C)C(=O)CSC(c2ccccc2)c2ccccc2)cc1 | -15% | -24% | -25% | -6% | 0% | 9%
CCOC(=O)[C@]12Cc3cc(OC)ccc3[C@H]1N(C1CCCCC1)C(=O)c1ccccc12 | u | 10µM* | -15% | x | -3% | 10%
Cn1c(=O)[nH]c(=O)c2c1nc([N+](=O)[O-])n2Cc1ccccc1 | 5% | 10µM* | u | -19% | 2% | 5%
Clc1cc(Cl)c(-c2cc(Cl)c(Cl)cc2Cl)cc1Cl | 4µM* | 5% | -23% | -22% | 1% | 9%
CCc1ccc(/C=C2\SC(=S)N(CCCC(=O)N(CCO)c3ccccc3)C2=O)cc1 | -4% | u | -10% | -5% | -9% | 3%
Cn1cc(C=C2C(=O)NC(=O)NC2=O)c2ccccc21 | 43% | 5% | -29% | 28µM* | 13% | u
CCCCN1C(=O)/C(=C\c2ccco2)C(=O)N(CCc2ccccc2)C1=O | -1% | -29% | 25µM* | -12% | 0% | 7%
N#Cc1c(N)n(C2OC(CO)C(O)C2O)c2ncnc(N)c12 (stereo not given) | -1% | u | 0% | -10% | -1% | -2%
CCN(CC)CCNC(=O)c1nn(-c2ccc(Cl)cc2)c2c1CCc1cc(OC)ccc1-2 | 3% | u | -4% | -24% | -8% | 1%
Nc1ccc2ccc3cccc[n+]3c2c1 | 360% | i | 342% | 28µM* | 100µM* | 112µM*
O=C1NC(=O)N(c2ccccc2)C(=O)/C1=C\c1ccc([N+](=O)[O-])s1 | 13% | -24% | u | 18µM* | -4% | 5%
Oc1ccc(Cl)c(Cl)c1 | -9% | 2% | -10% | -21% | -14% | 3%
O=c1cc(C(F)(F)F)c2cc3c4c(c2o1)CCCN4CCC3 | 21% | i | 99% | 375% | u | 45µM*
SMILES | EPAC2 antagonist | HEK293 tox | EPAC1 antagonist | USP1 inh | EPAC1 ag | EPAC2 agonist
CCN1C(=O)CCN(C2CCCC2)c2nc(Nc3ccc(C(=O)NC4CCN(C)CC4)cc3OC)ncc21 | 9% | u | -9% | -6% | -17% | 9%
COc1ccc([N+](=O)[O-])c(S(=O)(=O)c2ccc(Cl)cc2)n1 | 1% | 10µM* | -15% | u | -7% | -2%
COc1ccc(Oc2ccc(/C=C/C(=O)c3ccc(O)cc3)cc2[N+](=O)[O-])cc1 | 3% | u | -5% | -9% | 12% | 10%
CCOC(=O)[C@]12Cc3cc(Cl)ccc3[C@H]1N(C(C)C)C(=O)c1ccccc12 | 17µM* | u | -5% | x | -7% | 9%
CCN(CC)C(=O)c1ccc2c(c1)C1C(Cl)C(Sc3ccccc3[N+](=O)[O-])CC1C(C(=O)O)N2 (stereo not given) | 8% | -2% | -24% | u | 2% | 9%
O=C(C[C@@H]1CC[C@@H]2[C@H](COC[C@H](O)CN2Cc2cccc(C(F)(F)F)c2)O1)NCc1ccc(Cl)cc1 | u | -26% | -3% | x | -12% | 2%
O=C1NC(=O)N(Cc2ccccc2)C(=O)/C1=C\c1ccco1 | -3% | -3% | u | -15% | -15% | -3%
CCN1CCN(c2ccc(S(=O)(=O)N3CCOCC3)cc2NC(=O)/C=C/c2ccc([N+](=O)[O-])cc2)CC1 | u | u | 7% | 2% | 2% | -10%
CCC(C)C1NC(=O)C2CCCN2C(=O)C(CC(C)C)OC(=O)CCNC(=O)C(C)N(C)C(=O)C(C(C)C)N(C)C1=O (stereo not given) | 8% | 4.5µM* | 7% | -3% | 6% | -3%
Cc1c(NS(=O)(=O)c2ccccc2)ccc([N+](=O)[O-])c1Cl | 40µM* | u | -29% | -7% | -6% | -1%
COc1cccc(/C=C/c2nc(C#N)c(NC3CCCCC3)o2)c1 | x | 156% | x | -16% | x | x
C=CCCC[C@@H]1OC(=O)CNC(=O)C([C@@H](C)CC)NC(=O)[C@@H]2CCCN2C(=O)C([C@@H](C)CC)OC(=O)[C@H](Cc2ccccc2)N(C)C(=O)[C@H](C(C)C)NC(=O)C1(C)C (stereo not given in full) | -15% | u | u | x | -26% | -11%
OC(CON=C1c2ccccc2-c2ccccc21)CN1CCNCC1 (stereo not given) | 5% | u | 7% | -13% | 8% | 2%
Cc1ccccc1N1C(=O)NC(=O)/C(=C/c2ccc(N3CCOCC3)o2)C1=O | -20% | u | 25% | 25µM* | 19% | -9%
CCC(C)c1ccc(N2C(=O)NC(=O)/C(=C/c3cccn3CCOc3ccc(C)cc3)C2=O)cc1 (stereo not given) | -2% | -14% | 45µM* | 1% | -23% | -31%
CN1C(=O)NC(=O)/C(=C/c2ccc([N+](=O)[O-])s2)C1=O | 1% | u | u | 25µM* | 7% | 0%
